Test results from PubChem BioAssay (NCI).
About 83,000 compounds went through this panel and 20% of them were active in at least one assay; those are over-represented in the sample as a whole.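 Activity criterion: percent growth below 10, measured after cells in 96-well plates were exposed to a single compound concentration for 48 hours.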 Active and inactive are the calls of the source.

System: UACC-62 melanoma
Experiment: NCI-60 one-dose screen, 48 h (100 = growth as untreated, 0 = no growth, -100 = all killed)
Conditions: 10 µM

SMILES | growth
Clc1ccc(/C=C2\CCCC3C2=Nc2ccccc2NC3c2ccc(Cl)cc2)cc1 (stereo not given) | 74.2% (inactive)
CCC(c1ccc(OC)cc1)C(CC)c1ccc(O)c(CN2CCN(C)CC2)c1 (stereo not given) | -30.5% (active)
CC[C@@H](C(=O)[C@H](C)[C@H](O)[C@@H](C)[C@H]1O[C@H]([C@@H](CC)C(=O)N(CC)CC)CC[C@H]1C)C1O[C@]2(C=C[C@@H](O)[C@]3(CC[C@@](C)([C@H]4CC[C@](O)(CC)[C@H](C)O4)O3)O2)[C@H](C)C[C@@H]1C (stereo not given in full) | 14.3% (inactive)
c1ccc(/C(=N\Nc2ccc3ccccc3n2)c2ccccn2)cc1 | -49.5% (active)
O=C(NCCCNS(=O)(=O)c1ccc(Cl)cc1)Nc1ccc(-n2cc(-c3ccncc3)c(-c3ccc(Cl)c(O)c3)n2)cc1 | 42.8% (inactive)
Nc1ncnc2c1ncn2C1(CO)OCC(O)C(O)C1O (stereo not given) | 105% (inactive)
CN(C)CCOc1ccc(-c2nc3sccn3c2-c2ccnc(S(C)(=O)=O)n2)cc1 | 105% (inactive)
CC[C@H]1OC(=O)[C@H](C)[C@@H](O[C@H]2C[C@@](C)(OC)[C@@H](O)[C@H](C)O2)[C@H](C)[C@@H](O[C@@H]2O[C@H](C)C[C@H](N(C)C)[C@H]2O)[C@](C)(OC)C/C(C)=C2/O[C@@]1(C)C=C2C | -83.8% (active)
COc1cc(/C=C2\CCCC3=C2NC(N)=NC3c2cc(OC)c(OC)c(OC)c2)cc(OC)c1OC (stereo not given) | -41.1% (active)
O=[N+]([O-])c1cccc(/C=N/NC(=S)NC23CC4CC(CC(C4)C2)C3)c1 | 84.3% (inactive)
CNC(=O)c1cc(Oc2ccc3c(c2)sc2nc(-c4ccc(N)cc4)cn23)ccn1 | 41.9% (inactive)
COc1ccc2c(c1)OC(N)=C(C#N)C2c1cc(OC)c(OC)c(OC)c1 (stereo not given) | 39% (inactive)
S=C(NCc1ccccc1)NCc1ccccc1 | 102% (inactive)
CC(=O)OC1C=CC(OC(C)=O)O1 (stereo not given) | 84.4% (inactive)
Cc1ccc(Cl)cc1NC(=O)CCl | 66.3% (inactive)
CCC(C)[C@H](NC(C)=O)C(=O)N[C@@H](CCCNC(=N)N)C(=O)N[C@@H](CCCCN)C(=O)N[C@@H](CC1CCC(O)CC1)C(=O)NC(C(=O)N[C@@H](CCSC)C(=O)N[C@@H](CCCNC(=N)N)C(=O)N[C@@]1(C)CCC/C=C\CCC[C@@](C)(C(=O)NC(C(=O)N[C@@H](CCC(=O)O)C(=O)N[C@@H](CC(C)C)C(=O)N[C@H](C(=O)N[C@@H](CCC(=O)O)C(N)=O)C(C)C)[C@@H](C)O)NC(=O)[C@H](CCC(N)=O)NC(=O)[C@H](CC(C)C)NC(=O)[C@H](CC(C)C)NC1=O)[C@@H](C)O (stereo not given in full) | 99.6% (inactive)
COc1cc2cc(Oc3ccc(NC(=O)c4cccc(C(F)(F)F)c4)cc3)c(C)nc2cc1OC | 29.3% (inactive)
COC(=O)C1(O)NC(=C(C#N)C#N)C(C#N)=C1C(=O)c1ccc(OC)c(OC)c1 (stereo not given) | 99.3% (inactive)
COc1ccc(-c2onc(N)c2-c2cc(OC)c3c(c2)OCO3)cc1 | 42.7% (inactive)
NC(N)=N/N=C(\c1ccccc1)C(O)c1ccccc1 (stereo not given) | 94.6% (inactive)

SMILES | growth
COc1cc2cc(Oc3ccc(NC(=O)c4ccccc4)cc3)c(C)nc2cc1OC | 95.9% (inactive)
CS(=O)(=O)c1nccc(-c2c(-c3cccc(OCc4ccc(F)cc4)c3)nc3sccn23)n1 | 60.1% (inactive)
CCOC(=O)c1cc(C(=O)c2ccc(F)cc2F)n2ccccc12 | 86.4% (inactive)
O=C(N/N=C/c1ccc(Cl)cc1)c1ccccc1Nc1cccc(C(F)(F)F)c1 | 76.4% (inactive)
CC(C)(C)OC(=O)N1CCc2c(sc3ncnc(N/N=C/c4ccccc4Br)c23)C1 | 60.1% (inactive)
CC(C)N(CCOc1ccc(-c2nc3sccn3c2-c2ccnc(S(C)(=O)=O)n2)cc1)C(C)C | 83.9% (inactive)
CN(C)CCCOc1ccc(NC2=C(Cl)C(=O)C(Nc3ccc(OCCCN(C)C)cc3)=C(Cl)C2=O)cc1 | -74.9% (active)
COc1cccc(C2C(C#N)=C(N)Oc3cc(N)ccc32)c1 (stereo not given) | 41.7% (inactive)
Cc1ccc(NCCN(C)CC(C)O)c2c(=O)c3ccccc3sc12 (stereo not given) | -2.71% (active)
CCCCN(CCCC)C(=O)[C@H](CC)[C@@H]1CC[C@@H](C)[C@@H]([C@H](C)[C@@H](O)[C@@H](C)C(=O)[C@H](CC)C2O[C@]3(C=C[C@@H](O)[C@]4(CC[C@@](C)([C@H]5CC[C@](O)(CC)[C@H](C)O5)O4)O3)[C@H](C)C[C@@H]2C)O1 (stereo not given in full) | 12.2% (inactive)
CC(C)N(CCOc1cccc(-c2nc3sccn3c2-c2ccnc(S(C)(=O)=O)n2)c1)C(C)C | 84.1% (inactive)
NC(=O)c1cccc(-n2ccc3cc(NC(=O)Nc4ccc(Cl)c(C(F)(F)F)c4)ccc32)n1 | 70.9% (inactive)
COc1cccc(-c2nc3sccn3c2-c2cccc(S(C)(=O)=O)c2)c1 | 99.4% (inactive)
COc1ccc(Cl)cc1Nc1nc(C(F)(F)F)ccc1C(=O)N/N=C/c1ccc(Cl)cc1 | 24.1% (inactive)
CCOc1ccccc1/C=N\N=C\c1ccccc1O | 93% (inactive)
CN(C)c1ccc(/C=N/NC(=O)c2ccccc2Nc2cccc(C(F)(F)F)c2)cc1 | 86.3% (inactive)
COc1cc2cc(Oc3ccc(NC(=O)Nc4cccc(C(F)(F)F)c4)cc3)c(C)nc2cc1OC | 14.5% (inactive)
O=C(Nc1cc(Cl)cc2c1-c1ccc(Cl)cc1C2O)C(Cl)Cl (stereo not given) | 60.3% (inactive)
C/C(=N\O)c1ccc(NC(=O)CSc2nnc(-c3ccccc3)n2-c2ccccc2)cc1 | 81.9% (inactive)
CCN(CC)CCCOc1cccc2c1C(=O)c1cccc(OCCCN(CC)CC)c1C2=O | 53% (inactive)
